In the library only some 1.2% were active in any assay of this set; here they are far more common.
TrxR1 substrate: substrates of rat thioredoxin reductase 1; 0.01% of 390,000 active; purified TrxR1 substrate turnover, NADPH consumption readout; Potency, µM (top dose mostly 114 µM); O89049; also: nearly all actives have a fitted effect of over 50% in size
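Rat TrxR1, dispensed at 90 nM, was prereduced with 400 uM NADPH (final) for 5 min at ~22 deg C, then incubated with compound 15 min before 400 uM selenite. A first-read NADPH fluorescence drop versus no-compound background flagged substrates.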
NPSR antag: neuropeptide S receptor (human) antagonism, cAMP; AID 1461; Potency, µM (titrated, usually from 38.3 µM), usual class: inhibitors; Q6W5P4; 1% of 220,000 active; CHO-NPSR cells, cAMP TR-FRET, antagonist mode; also: nearly all actives have a fitted effect of over 50% in size
rTrxR1 inhibitor: rat TrxR1 inhibition; recombinant rTrxR1, NADPH fluorescence consumption, selenite substrate; 1% of 390,000 active; Potency, µM (series often up to 114 µM), actives largely listed as inhibitors; AID 588453; O89049; also: nearly all actives have a fitted effect of over 65% in size
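Rat TrxR1 (90 nM in the dispensed reagent) was pre-reduced with 400 uM NADPH for 5 min at room temperature, then incubated with compound for 15 min. After 400 uM selenite was added, NADPH fluorescence (Ex 340/Em 450 nm) was followed for 8 min.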
GALK inhibitor: inhibitors of human galactokinase | Purified GALK, Kinase-Glo residual ATP luminescence | Potency, µM (top dose mostly 57.5 µM), hits mostly inhibitors | P51570 | 0.007% of 270,000 active | AID 1868
Target sequence (P51570 whole entry, looked up): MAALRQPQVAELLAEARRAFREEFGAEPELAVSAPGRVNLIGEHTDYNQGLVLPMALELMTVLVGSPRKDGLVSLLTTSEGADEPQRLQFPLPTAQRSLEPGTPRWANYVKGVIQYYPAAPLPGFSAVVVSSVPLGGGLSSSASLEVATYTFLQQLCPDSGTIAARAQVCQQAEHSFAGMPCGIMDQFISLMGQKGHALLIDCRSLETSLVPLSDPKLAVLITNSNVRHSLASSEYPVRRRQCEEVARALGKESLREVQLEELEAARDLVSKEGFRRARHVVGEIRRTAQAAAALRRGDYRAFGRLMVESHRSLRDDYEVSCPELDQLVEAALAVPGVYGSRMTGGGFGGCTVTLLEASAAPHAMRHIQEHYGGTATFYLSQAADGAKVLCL
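Luminescence from leftover ATP (Ultra-Glo luciferase/luciferin) served as read-out after a 1 h room-temperature reaction of 5 nM GALK with 35 uM ATP and 100 uM galactose.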
Large screens that a line does not name were inactive; ! = not active in a repeat. Calls follow the shape of the dose curve; as a rule, active = well fitted curve in the direction sought with a large enough effect; inconclusive = small, poorly fitted or top-dose-only effect, or another doubt; inactive = no such curve, though single readings can be large; an effect the other way counts as inactive or inconclusive.

O=[N+]([O-])c1ccc(S(=O)(=O)Nc2nnc(C(F)(F)F)s2)cc1	rTrxR1 inhibitor 6.3µM (no result: NPSR antag)
COC(=O)c1ccc2c(c1)C(C)(C)C(/C=C/c1ccccc1O)=[N+]2C	rTrxR1 inhibitor 79.4µM
O=c1[nH]c2c(s1)C(c1ccc(O)cc1)C1C3CCC(C3)C1S2 (stereo unspecified)	NPSR antag 10µM
COc1cccc(/C=C/C(=O)OCC(=O)Nc2ccc(Cl)c(S(=O)(=O)N(C)C)c2)c1	none
CCOC(=O)C(C)CC(C)C(=O)N1CCOCCOCCN(C(=O)C(C)CC(C)C(=O)OCC)CCOCC1 (stereo unspecified)	none
CNc1sc(C(=O)c2ccccc2F)c(N)c1-c1nc2ccccc2s1	NPSR antag 4µM
CC(C)(C)NC(=O)C(c1ccc(O)cc1)N(C(=O)Cn1nnc(-c2ccc(F)cc2)n1)c1ccccc1F (stereo unspecified)	NPSR antag 13µM
COc1ccc(C2c3sc(=O)[nH]c3SC3C4CCC(C4)C23)cc1OC (stereo unspecified)	NPSR antag 7.9µM
COc1cc(OC)c(NS(=O)(=O)c2cc3c(cc2C)N(C(C)=O)CCO3)cc1Cl	none (no result: NPSR antag, GALK inhibitor)
COc1ccc(OC)c(/C=C2\C=Cc3ccccc32)c1	rTrxR1 inhibitor 5.62µM (no result: NPSR antag, GALK inhibitor)
Nc1nc(Br)c2c(F)cccc2c1-c1ccc(Cl)cc1	rTrxR1 inhibitor 5.6µM
O=C1CCCN1CCCNC(=S)Nc1ccc(Br)cc1Cl	rTrxR1 inhibitor 40µM
COc1ccc(Cl)cc1NC(=S)NCCCN1CCCC1=O	none
Cc1cc(C)c2nc(N(Cc3cccnc3)C(=O)c3ccc(S(=O)(=O)N(C)C)cc3)sc2c1	none (no result: NPSR antag, GALK inhibitor)
CCN1C(=O)[C@H]2[C@@H](c3ccc(-c4ccc(OC)cc4)c(OC)c3)N[C@@](Cc3ccccc3)(C(=O)OC)[C@H]2C1=O	none (no result: NPSR antag, GALK inhibitor)
NC(=O)CN1CCCN(S(=O)(=O)c2ccc(Br)cc2)CC1	rTrxR1 inhibitor 20µM
Cc1ccc(C(=O)NC2CCN(CCCC(=O)c3ccc(F)cc3)CC2)cc1	none (no result: NPSR antag)
O=C(NNc1c2ccccc2nc2ccccc12)C(O)c1ccccc1 (stereo unspecified)	NPSR antag 10µM
Cc1cc(Cl)n2c(nc3cc(F)c(F)cc32)c1C#N	rTrxR1 inhibitor 6.3µM
COC(CN(C)C(C(=O)NC1CCCCC1)c1ccccc1)OC (stereo unspecified)	none
Nc1ccccc1SSc1ccccc1N	NPSR antag inconclusive
C=CCOc1ccc(C2/C(=C(\O)c3ccc(F)cc3)C(=O)C(=O)N2CCCN(C)C)cc1 (stereo unspecified)	rTrxR1 inhibitor 35µM
O=CC(=O)c1ccc(F)cc1	none (no result: NPSR antag, GALK inhibitor)
O=C(/C=C/c1ccc(Br)cc1)c1ccc(NC2=NCCCS2)cc1	NPSR antag inconclusive
Cc1ccccc1CS(=O)(=O)c1nnc([C@H](Cc2ccccc2)NC(=O)OC(C)(C)C)o1	NPSR antag 10µM, rTrxR1 inhibitor 0.63µM
O=S(NCc1ccco1)C12CC3CC(CC(C3)C1)C2 (stereo unspecified)	rTrxR1 inhibitor 35.5µM
CC(C)(C)n1ncc2c(=O)n(Cc3c(Cl)cccc3Cl)cnc21	none (no result: NPSR antag, GALK inhibitor)
CCOc1ccc(-n2c(SCC(=O)NCc3ccco3)nnc2-c2c[nH]c3ccccc23)cc1	NPSR antag 13µM
CCCCN(C)c1nc(-c2ccco2)c2c(c1C#N)CC(C)(C)OC2	NPSR antag inconclusive, rTrxR1 inhibitor 3.55µM
O=C(COC(=O)CC1CC2CCC1C2)NCc1ccccc1 (stereo unspecified)	none (no result: NPSR antag, GALK inhibitor)
COC(=O)c1cc2oc(C)cc2n1Cc1ccc(Cl)cc1	none (no result: NPSR antag, GALK inhibitor)
CCN(CC)c1ccc(/C=N/NC(=S)NC)c(O)c1	none
Cc1ccc(-c2noc(CN(C3CCCCC3)S(=O)(=O)c3ccc(C)cc3)n2)cc1	none (no result: NPSR antag, GALK inhibitor)
CN(C)c1ccc(C2=Cc3ccccc3C2)cc1	rTrxR1 inhibitor inconclusive (no result: NPSR antag, GALK inhibitor)
CCN(CC)c1ccc(/C=N/Nc2cccc(C)c2)c(O)c1	rTrxR1 inhibitor 22µM
CCOc1ccc(C(=O)NC(=S)Nc2ncccc2C)cc1[N+](=O)[O-]	none
CCn1c(=S)[nH]c2ccccc21	rTrxR1 inhibitor 89µM
COc1ccccc1N1CCN(C(=O)/C=C/c2ccccc2)CC1	none
CCOc1ccc(NC(=O)C2CCN(c3nnc(-n4c(C)ccc4C)s3)CC2)cc1	none (no result: NPSR antag, GALK inhibitor)
COc1ccc(C(C#N)N2CCC(c3ccccc3)=N2)cc1OC (stereo unspecified)	rTrxR1 inhibitor 3.16µM
Cc1ccc(-c2cc(C(=O)Nc3cccnc3)c3ccccc3n2)o1	rTrxR1 inhibitor 8.91µM
CC(C)Cc1nnc(NS(=O)(=O)c2ccc([N+](=O)[O-])cc2)s1	none (no result: NPSR antag)
O=S1(=O)CCOCCN1Cc1ccccc1	none (no result: NPSR antag, GALK inhibitor)

Screens as filed in PubChem.
